Records with an inconclusive call do not appear. Active and inactive are the calls of the source. How the source made its calls, unless noted: active means hit-call score of the fitted dose curve at least 0.9, where 1 is the maximum; inactive means score below 0.9.
How the values were obtained:
[1] = read-out: Interleukin-1 alpha (IL1a), IL1A (gene 3552); assay: BSK_LPS_IL1a: BioMAP Diversity Plus: LPS Assay for Interleukin-1 alpha (IL1a) Biomarker Activity (AID 2283080); details: primary human HUVEC with PBMC; actives raise or lower the signal
Method in brief: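 Primary human HUVEC and PBMC co-culture stimulated with LPS is dosed and harvested at 24 h. Both increases and decreases in ELISA-measured IL-1a are scored relative to DMSO.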

[2] = read-out: Monocyte Chemoattractant Protein-1 (MCP1), CCL2 (gene 6347); assay: BSK_LPS_MCP1: BioMAP Diversity Plus: LPS Assay for Monocyte Chemoattractant Protein-1 (MCP1) Biomarker Activity (AID 2283081); details: primary human HUVEC with PBMC; actives raise or lower the signal;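 on AC50: secreted MCP-1 protein quantified by ELISA in culture supernatant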
Method in brief: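 Values derive from bidirectional fitting against DMSO of ELISA-measured MCP-1 in a human primary endothelial and mononuclear cell co-culture, 24 h after chemical addition under LPS activation.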

[3] = BSK_LPS_PGE2: BioMAP Diversity Plus: LPS Assay for Prostaglandin E2 (PGE2) Biomarker Activity (AID 2283082); details: primary human HUVEC with PBMC; actives raise or lower the signal;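 on AC50: secreted prostaglandin E2 measured by ELISA in LPS-stimulated co-culture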
Method in brief: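 HUVEC plus PBMC co-culture stimulated with LPS; secreted PGE2 quantified by ELISA 24 h after chemical dosing. Activity fitted bidirectionally against DMSO as negative control and baseline; parallel SRB total-protein staining served as cytotoxicity check.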

[4] = read-out: Macrophage colony-stimulating factor (MCSF), CSF1 (gene 1435); assay: BSK_LPS_MCSF: BioMAP Diversity Plus: LPS Assay for Macrophage colony-stimulating factor (MCSF) Biomarker Activity (AID 2283083); details: primary human HUVEC with PBMC; actives raise or lower the signal
Method in brief: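 Bidirectional fit versus DMSO of ELISA-measured M-CSF in co-cultured human umbilical vein endothelial cells and PBMC, sampled 24 h after dosing.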

[5] = read-out: Tissue Factor, F3 (gene 2152); assay: BSK_LPS_TissueFactor: BioMAP Diversity Plus: LPS Assay for Tissue Factor Biomarker Activity (AID 2283084); details: primary human HUVEC with PBMC; actives raise or lower the signal
Method in brief: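 Read-out: CD142 ELISA, 24 h. System: LPS-driven human endothelial/PBMC co-culture. Analysis: up- or down-signal fitted against DMSO.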

[6] = read-out: Tumor necrosis factor (Homo sapiens) (UniProt P01375); assay: BSK_LPS_TNFa: BioMAP Diversity Plus: LPS Assay for Tumour Necrosis Factor alpha (TNFa) Biomarker Activity (AID 2283085); details: primary human HUVEC with PBMC; actives raise or lower the signal
Method in brief: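 Human umbilical vein endothelial cells co-cultured with PBMC were exposed to test chemical and TNFa measured by ELISA 24 h after dosing. Bidirectional curve fitting was done relative to DMSO as negative control and baseline.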

[7] = read-out: Vascular cell adhesion molecule 1 (VCAM1), VCAM1 (gene 7412); assay: BSK_LPS_VCAM1: BioMAP Diversity Plus: LPS Assay for Vascular cell adhesion molecule 1 (VCAM1) Biomarker Activity (AID 2283086); details: primary human HUVEC with PBMC; actives raise or lower the signal
Method in brief: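 Human umbilical vein endothelial cells co-cultured with peripheral blood mononuclear cells under LPS stimulation were exposed to test chemical for 24 h. VCAM-1 levels were then measured by ELISA, with bidirectional curve fitting relative to DMSO as negative control and baseline.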

[8] = read-out: CD38, CD38 (gene 952); assay: BSK_SAg_CD38: BioMAP Diversity Plus: SAg Assay for CD38 Biomarker Activity (AID 2283087); details: primary human HUVEC with PBMC; actives raise or lower the signal
Method in brief: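 Fluorescence ELISA of cell-surface CD38 served as the read-out, with either increase or decrease fitted against DMSO controls. Cells were a human umbilical vein endothelium plus PBMC co-culture under SEB/TSST-1 stimulation, measured 24 h after dosing.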

[9] = read-out: CD40, CD40 (gene 958); assay: BSK_SAg_CD40: BioMAP Diversity Plus: SAg Assay for CD40 Biomarker Activity (AID 2283088); details: primary human HUVEC with PBMC; actives raise or lower the signal
Method in brief: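 Endpoint derived by fitting increases or decreases versus DMSO controls. CD40 is detected by fluorescence ELISA in a human vascular co-culture of endothelium and PBMC at 24 h.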

[10] = read-out: CD69, CD69 (gene 969); assay: BSK_SAg_CD69: BioMAP Diversity Plus: SAg Assay for CD69 Biomarker Activity (AID 2283089); details: primary human HUVEC with PBMC; actives raise or lower the signal;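 on AC50: cell surface CD69 protein quantified by ELISA with fluorescence detection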
Method in brief: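 Endothelial/PBMC co-culture; chemical added; 24 h incubation; CD69 ELISA with fluorescence detection; bidirectional fit vs DMSO.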

[11] = read-out: Monocyte Chemoattractant Protein-1 (MCP1), CCL2 (gene 6347); assay: BSK_SAg_MCP1: BioMAP Diversity Plus: SAg Assay for Monocyte Chemoattractant Protein-1 (MCP1) Biomarker Activity (AID 2283090); details: primary human HUVEC with PBMC; actives raise or lower the signal
Method in brief: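 MCP-1 levels in the endothelial–PBMC SAg co-culture were quantified by ELISA at 24 h post-dosing; both increases and decreases versus DMSO scored. Cytotoxicity monitored by SRB total protein in parallel cultures.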

[12] = read-out: E-selectin (Homo sapiens) (UniProt P16581); assay: BSK_SAg_Eselectin: BioMAP Diversity Plus: SAg Assay for Eselectin Biomarker Activity (AID 2283091); details: primary human HUVEC with PBMC; actives raise or lower the signal
Method in brief: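 Endpoint values derive from bidirectional fitting relative to DMSO, using ELISA-measured E-selectin in a human vascular co-culture (umbilical vein endothelium plus PBMC) sampled 24 h after dosing.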

[13] = read-out: Monokine induced gamma interferon (MIG), CXCL9 (gene 4283); assay: BSK_SAg_MIG: BioMAP Diversity Plus: SAg Assay for Monokine induced gamma interferon (MIG) Biomarker Activity (AID 2283092); details: primary human HUVEC with PBMC; actives raise or lower the signal
Method in brief: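 Measures CXCL9 protein by ELISA in a human vascular primary-cell co-culture (umbilical vein endothelium with PBMC) 24 h after chemical addition. Activity is scored up or down from the DMSO control.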

[14] = BSK_SAg_PBMCCytotoxicity: PBMC Cytotoxicity Assessment in the BioMAP Diversity Plus: SAg Assay (AID 2283093); details: primary human HUVEC with PBMC;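 further: PBMC viability measured as Alamar Blue reduction fluorescence at 546/580 nm; fitted both ways against DMSO so a hit may be loss or gain of signal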;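 on AC50: PBMC superantigen activated with SEB plus TSST-1 one hour after compound addition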
Method in brief: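 Compound added to 75,000 PBMC/well for 1 h; SEB and TSST-1 then added at 20 ng/mL final each; 90 h incubation; Alamar Blue 6 h; read 546/580 nm ex/em. Activity fitted bidirectionally relative to DMSO baseline.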

[15] = read-out: Interleukin-8 (IL8), CXCL8 (gene 3576); assay: BSK_SAg_IL8: BioMAP Diversity Plus: SAg Assay for Interleukin-8 (IL8) Biomarker Activity (AID 2283094); details: primary human HUVEC with PBMC; actives raise or lower the signal
Method in brief: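 Human umbilical vein endothelial cells co-cultured with peripheral blood mononuclear cells; IL-8 measured by ELISA 24 h after chemical dosing. Bidirectional concentration-response fitting used DMSO as negative control and activity baseline.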

[16] = BSK_SAg_Proliferation: Cell Proliferation Assessment in the BioMAP Diversity Plus: SAg Assay (AID 2283095); details: primary human HUVEC with PBMC;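 further: relative cell number as total protein by SRB absorbance in sub-confluent culture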
Method in brief: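 Human umbilical vein endothelial cells co-cultured with peripheral blood mononuclear cells; total protein measured by sulforhodamine B staining (0.1% SRB after 10% TCA fixation), absorbance at 560 nm, at 96 h. Bidirectional fit against DMSO baseline.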

[17] = BSK_SAg_SRB: Viability Assessment in the BioMAP Diversity Plus: SAg Assay (AID 2283096); details: primary human HUVEC with PBMC;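 further: cells read one day after compound addition; hits may be either gain or loss of signal compared with DMSO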
Method in brief: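 Total protein by sulforhodamine B staining, 24 h after dosing, in HUVEC–PBMC co-culture; DMSO-referenced bidirectional fitting.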

[18] = target: human CYP2A6, CYP2A6 (gene 1548) (UniProt P11509); assay: NVS_ADME_hCYP2A6: NovaScreen (NVS) CYP450-related Enzyme Activity (ADME) Assay for human CYP2A6 (AID 2283099; active means hit-call score of the fitted dose curve at least 0.9, where 1 is the maximum)
human CYP2A6, CYP2A6 (gene 1548), sequence (P11509 whole entry, looked up): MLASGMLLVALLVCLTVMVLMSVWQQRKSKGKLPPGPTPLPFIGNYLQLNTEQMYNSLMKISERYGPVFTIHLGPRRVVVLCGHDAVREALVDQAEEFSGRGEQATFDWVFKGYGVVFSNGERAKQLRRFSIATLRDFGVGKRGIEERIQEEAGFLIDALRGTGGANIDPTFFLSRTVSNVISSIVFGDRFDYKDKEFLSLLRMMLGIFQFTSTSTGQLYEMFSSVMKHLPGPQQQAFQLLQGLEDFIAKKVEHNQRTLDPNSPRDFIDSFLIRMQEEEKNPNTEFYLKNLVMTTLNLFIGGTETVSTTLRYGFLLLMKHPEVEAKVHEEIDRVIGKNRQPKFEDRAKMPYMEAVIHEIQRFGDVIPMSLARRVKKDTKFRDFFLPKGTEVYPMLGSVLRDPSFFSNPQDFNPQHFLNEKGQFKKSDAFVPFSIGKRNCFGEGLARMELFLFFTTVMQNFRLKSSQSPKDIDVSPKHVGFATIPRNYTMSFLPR
Method in brief: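 Loss of fluorescence signal relative to acetonitrile vehicle reported CYP2A6 inhibition in a cell-free system using insect-cell-derived enzyme. Readings were taken at 0.5 h; top concentration in follow-up dose series was 20 uM.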

Measured: AC50

E-selectin (Homo sapiens), sequence (P16581 whole entry, looked up): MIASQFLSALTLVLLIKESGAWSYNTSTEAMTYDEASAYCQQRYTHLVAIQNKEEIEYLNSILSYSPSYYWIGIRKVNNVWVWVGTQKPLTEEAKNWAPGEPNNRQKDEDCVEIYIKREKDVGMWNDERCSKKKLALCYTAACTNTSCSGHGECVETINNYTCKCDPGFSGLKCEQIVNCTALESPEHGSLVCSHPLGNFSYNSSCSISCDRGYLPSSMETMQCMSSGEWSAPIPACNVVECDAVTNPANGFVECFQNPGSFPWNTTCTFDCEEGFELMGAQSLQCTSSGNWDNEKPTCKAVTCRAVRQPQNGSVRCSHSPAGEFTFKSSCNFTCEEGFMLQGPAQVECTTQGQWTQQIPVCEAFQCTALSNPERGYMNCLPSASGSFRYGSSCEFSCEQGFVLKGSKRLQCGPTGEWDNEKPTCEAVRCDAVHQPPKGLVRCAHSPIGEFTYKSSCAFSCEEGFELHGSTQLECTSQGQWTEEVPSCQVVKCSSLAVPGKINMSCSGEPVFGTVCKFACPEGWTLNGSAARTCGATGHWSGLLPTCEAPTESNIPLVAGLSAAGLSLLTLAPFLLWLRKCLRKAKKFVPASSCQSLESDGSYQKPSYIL
Tumor necrosis factor (Homo sapiens), sequence (P01375 whole entry, looked up): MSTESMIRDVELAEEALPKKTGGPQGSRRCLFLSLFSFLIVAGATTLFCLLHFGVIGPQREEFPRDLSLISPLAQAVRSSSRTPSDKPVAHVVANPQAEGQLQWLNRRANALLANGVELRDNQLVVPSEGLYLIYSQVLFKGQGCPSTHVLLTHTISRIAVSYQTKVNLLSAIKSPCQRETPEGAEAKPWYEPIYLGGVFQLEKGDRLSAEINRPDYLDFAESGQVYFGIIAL

O=C(O)Cc1ccccc1Nc1c(Cl)cccc1Cl
active: [3] 0.291 µM | [4] 16.6 µM | [6] 20 µM | [16] 15.6 µM
not listed: [18]
inactive: all other assays above

Cc1nc(C)nc(N2C[C@@H](C)N(c3ccnc([C@@H](C)O)n3)[C@@H](C)C2)n1
not listed: [18]
inactive: all other assays above

CN[C@H]1CC[C@@H](c2ccc(Cl)c(Cl)c2)c2ccc(S(N)(=O)=O)cc21
active: [1] 24.1 µM | [2] 18.7 µM | [4] 30.1 µM | [5] 32.2 µM | [6] 23.3 µM | [7] 20 µM | [8] 27.7 µM | [9] 29.3 µM | [10] 26.1 µM | [11] 25.2 µM | [12] 20 µM | [13] 31.2 µM | [14] 20.5 µM | [15] 13.8 µM | [16] 12.4 µM | [17] 28.8 µM
inactive: [3]

Cc1ccc(C)c(O)c1C
active: [3] 0.795 µM
inactive: all other assays above

CC1=C(/C=C/C(C)=C/C=C/C(C)=C/CO)C(C)(C)CCC1
inactive: [1] | [2] | [5] | [13] | [14] | [15] | [17] | [18]
active: [3] 0.574 µM | [4] 8.45 µM | [6] 5.39 µM | [7] 30.5 µM | [8] 32.7 µM | [9] 26.4 µM | [10] 20.9 µM | [11] 20.9 µM | [12] 12.8 µM | [16] 26.1 µM

CCCCc1ccc2c(n1)[C@@H](c1ccc(OC)cc1C[C@H](C)C(=O)O)[C@H](C(=O)O)[C@H]2c1ccc2c(c1)OCO2
not listed: [14] | [18]
inactive: all other assays above

O=C(N[C@@H](Cc1ccccc1)[C@@H](O)C(=O)N1C[C@@H](O)[C@@H](O)C1)c1cc2cc(Cl)ccc2[nH]1
not listed: [18]
inactive: all other assays above

Cc1ccc(Cl)cc1
not listed: [14] | [18]
inactive: all other assays above

COCCOCCOC
not listed: [14] | [18]
inactive: all other assays above

CCCCCCCC=O
not listed: [18]
inactive: all other assays above

CN1CCCC1=O
not listed: [18]
inactive: all other assays above

CCCCN(CCCC)CCCC
not listed: [18]
inactive: all other assays above

CCCCC(CC)COC(=O)CC(C(=O)OCC(CC)CCCC)S(=O)(=O)O (stereo not drawn)
inactive: [3] | [6]
active: [1] 32.3 µM | [2] 30.9 µM | [4] 31.4 µM | [5] 32 µM | [7] 36.5 µM | [8] 35.3 µM | [9] 35.5 µM | [10] 32.1 µM | [11] 33 µM | [12] 34.1 µM | [13] 38 µM | [14] 34.8 µM | [15] 33.6 µM | [16] 32.5 µM | [17] 36.2 µM

c1cc(-c2ccncc2)ccn1
not listed: [18]
inactive: all other assays above

CCCCCCCCCCC
not listed: [14] | [18]
inactive: all other assays above
